# Experimental data reported in PubChem BioAssay.
# “And” between values parts separate entries of the source, which are not always exact repeats. Equal values may be shown once. A structure can be active in one record and inactive in another. The source made the active and inactive calls.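 How the source made its calls, unless noted: active means compounds whose cell count with miR-34 switched on is under 0.7 times the count with it off; inactive means the rest.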
# How the values were obtained:
# [1] = sensitizers of A549 cells to miR-34 induction, primary screen, imaging, A549 dox-inducible miR-34, nuclei and caspase counts (AID 1347080); conditions: A549 miR-34 inducible, Hoechst nuclei count, 48 h
# [2] = survival rescue of mitochondrial mutant cells in low glucose, primary screen, MELAS cybrids, Rieske KO mouse fibroblasts, CellTiter-Glo (AID 1508586;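 active means mean z-score across replicates of 1.96 or higher in either the MELAS or the Rieske mutant cell line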;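 further: z relative to plate mean and SD of compound and empty wells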)
# [3] = biological target: NAD(+) hydrolase SARM1 (Homo sapiens) (UniProt Q6SZW1); assay: SARM1 TIR NADase inhibitors, cell lysate, NAD-Glo luminescence (AID 1508614;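 active means compound whose remaining NAD level is above about 45 nM, limit read from the data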); conditions: SAM-TIR HEK293T lysate NADase, at 1 µM, stronger effect = higher value
# Sequence of NAD(+) hydrolase SARM1 (Homo sapiens) (Q6SZW1 whole entry, looked up, the tested form may be a part): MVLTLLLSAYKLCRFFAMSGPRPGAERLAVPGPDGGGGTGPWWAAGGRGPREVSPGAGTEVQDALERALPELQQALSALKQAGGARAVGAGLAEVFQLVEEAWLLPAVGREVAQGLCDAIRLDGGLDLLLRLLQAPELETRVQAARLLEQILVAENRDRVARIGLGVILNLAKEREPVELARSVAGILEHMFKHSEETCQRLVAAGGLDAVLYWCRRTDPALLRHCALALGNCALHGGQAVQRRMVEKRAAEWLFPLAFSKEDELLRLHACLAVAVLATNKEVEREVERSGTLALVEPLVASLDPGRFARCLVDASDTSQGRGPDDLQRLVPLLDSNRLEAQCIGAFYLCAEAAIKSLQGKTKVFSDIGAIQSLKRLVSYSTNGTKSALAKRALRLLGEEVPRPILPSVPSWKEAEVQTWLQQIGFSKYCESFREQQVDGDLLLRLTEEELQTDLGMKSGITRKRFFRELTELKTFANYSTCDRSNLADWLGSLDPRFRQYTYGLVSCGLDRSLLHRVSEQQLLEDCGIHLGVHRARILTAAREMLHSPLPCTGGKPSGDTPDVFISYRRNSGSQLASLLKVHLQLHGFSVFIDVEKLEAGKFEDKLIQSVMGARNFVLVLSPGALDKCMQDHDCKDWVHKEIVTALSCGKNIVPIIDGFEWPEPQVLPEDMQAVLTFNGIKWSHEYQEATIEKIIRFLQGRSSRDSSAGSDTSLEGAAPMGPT
# [4] = biological target: Mitogen-activated protein kinase 7 (Homo sapiens) (UniProt Q13164); assay: ERK5 transactivation activators in reporter cells, primary screen, cell-based, HTS (AID 1508626;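 active means luciferase signal above three times the same-plate solvent-only control wells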;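 further: luciferase driven by Gal4-ERK5 fusion binding five Gal4 sites before minimal TATA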); conditions: HeLa Gal4-ERK5 transactivation, 18 h, at 5 µM, stronger effect = higher value
# Sequence of Mitogen-activated protein kinase 7 (Homo sapiens) (Q13164 whole entry, looked up, the tested form may be a part): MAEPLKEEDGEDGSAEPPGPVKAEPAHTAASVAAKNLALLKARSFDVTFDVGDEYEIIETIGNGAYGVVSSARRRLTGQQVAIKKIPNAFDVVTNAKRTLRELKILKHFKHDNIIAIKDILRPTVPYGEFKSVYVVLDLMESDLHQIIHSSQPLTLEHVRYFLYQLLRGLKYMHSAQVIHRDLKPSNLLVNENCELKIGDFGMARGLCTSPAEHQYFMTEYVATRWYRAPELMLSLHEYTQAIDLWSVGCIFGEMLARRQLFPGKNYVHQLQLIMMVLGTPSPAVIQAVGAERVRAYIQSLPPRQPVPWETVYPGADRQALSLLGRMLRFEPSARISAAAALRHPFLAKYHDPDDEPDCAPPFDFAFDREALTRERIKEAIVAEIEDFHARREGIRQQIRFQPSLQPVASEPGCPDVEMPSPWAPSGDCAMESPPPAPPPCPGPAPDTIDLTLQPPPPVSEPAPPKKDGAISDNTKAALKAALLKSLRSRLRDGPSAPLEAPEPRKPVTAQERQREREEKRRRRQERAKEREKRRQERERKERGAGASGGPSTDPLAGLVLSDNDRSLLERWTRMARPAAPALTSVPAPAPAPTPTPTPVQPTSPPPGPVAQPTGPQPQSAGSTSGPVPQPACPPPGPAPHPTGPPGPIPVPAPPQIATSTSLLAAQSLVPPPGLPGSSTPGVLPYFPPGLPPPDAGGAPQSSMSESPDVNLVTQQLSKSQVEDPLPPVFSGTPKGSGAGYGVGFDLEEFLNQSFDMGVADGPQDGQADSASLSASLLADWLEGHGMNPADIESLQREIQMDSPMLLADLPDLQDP
# [5] = viability rescue of complex I mutant cybrids, primary screen, cell-based, galactose medium, ATP luminescence (AID 1645843;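 active means z-score of at least 1.8 in each of two replicates, scored against plate mean and spread of sample wells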;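 further: positive z means more ATP and so rescue of galactose-driven cybrid death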); conditions: complex I mutant cybrid cells, 72 h, stronger effect = higher value
# [6] = stronger effect = lower value, cell number ratio, induced over uninduced
# [7] = measured here: relative caspase fold change +Dox/-Dox
# [8] = measured here: total cells with miR-34 induction, stronger effect = lower value
# [9] = measured here: total cells without miR-34 induction
# [10] = MELAS cybrid survival, CellTiter-Glo 48 h, stronger effect = higher value
# [11] = Rieske KO mouse fibroblast survival, CellTiter-Glo 72 h
Structure (SMILES),"fold change [1, 6]","fold change [1, 7]","cell count [1, 8]","cell count [1, 9]","z-score [2, 10]","z-score [2, 11]",remaining NAD [3],luciferase signal [4],z-score [5]
CCN(CC)CCOC(=O)C(c1ccccc1)C1CCCCC1 (centres undefined),0.896 (inactive),1.16,8670,9680,-2.21 (inactive),0.0498,10 nM (inactive),52 AU (inactive),
CCCc1ncc(C[n+]2ccccc2C)c(N)n1,0.899 (inactive) and 0.934 (inactive) and 0.817 (inactive),1.48 and 1.05 and 2.66,8050 and 8570 and 10100,8960 and 9180 and 12400,-0.137 (inactive) and -0.369 (inactive),-0.2 and 0.188,10 nM (inactive),52 AU (inactive),
Cc1cc(C)nc(NS(=O)(=O)c2ccc(N)cc2)n1,0.847 (inactive) and 0.927 (inactive) and 0.901 (inactive),1.07 and 0.872 and 2.46,9060 and 8070 and 10900,10700 and 8710 and 12100,-0.0833 (inactive) and 0.863 (inactive),-0.156 and 0.665,10 nM (inactive),36 AU (inactive),
Cc1cc(=O)[nH]c(=S)[nH]1,0.999 (inactive) and 0.935 (inactive),0.275 and 0.458,8050 and 11700,8060 and 12500,0.105 (inactive),-0.199,10 nM (inactive),100 AU (inactive),
NC(N)=NCCN1CCCCCCC1,0.903 (inactive) and 0.92 (inactive),1.86 and 0.829,8660 and 10700,9590 and 11600,-0.808 (inactive),0.402,10 nM (inactive),32 AU (inactive),
COc1cccc(OC)c1C(=O)N[C@@H]1C(=O)N2[C@@H]1SC(C)(C)[C@@H]2C(=O)O,0.949 (inactive),0.959,11700,12400,-0.625 (inactive),-0.275,10 nM (inactive),32 AU (inactive),
Cc1ccccc1OCC(O)CO (centres undefined),0.91 (inactive) and 0.921 (inactive),0.936 and 3.64,8610 and 11300,9470 and 12300,-0.331 (inactive),-0.218,10 nM (inactive),44 AU (inactive),
O=C(O)c1cc(=O)c2ccccc2o1,0.884 (inactive),1.39,8030,9090,-0.239 (inactive),-0.17,10 nM (inactive),52 AU (inactive),
O=C(O)c1ccccc1OP(=O)(O)O,0.878 (inactive),1.05,9100,10400,0.629 (inactive),-0.238,10 nM (inactive),60 AU (inactive),
CC(C)N=C(N)/N=C(\N)Nc1ccc(Cl)cc1,0.874 (inactive) and 0.829 (inactive),0.463 and 3.03,7740 and 10800,8860 and 13000,-1.19 (inactive),0.61,10 nM (inactive),84 AU (inactive),
CC1CC(OC(=O)C(O)c2ccccc2)CC(C)(C)N1C (centres undefined),0.792 (inactive),1.56,7700,9720,-0.0236 (inactive),-0.373,10 nM (inactive),48 AU (inactive),
C[C@@](Cc1ccc(O)c(O)c1)(NN)C(=O)O,0.855 (inactive) and 0.878 (inactive) and 0.94 (inactive),1.15 and 0.758 and 1.14,8030 and 8200 and 9200,9400 and 9340 and 9790,-0.318 (inactive) and -0.0378 (inactive) and 0.282 (inactive),0.573 and -0.159 and -0.894,10 nM (inactive),56 AU (inactive),1.23 (inactive) and -0.53 (inactive)
CC(C)(Oc1ccc(Cl)cc1)C(=O)O,0.908 (inactive) and 0.929 (inactive) and 0.927 (inactive),1.01 and 0.543 and 0.953,9250 and 7700 and 8560,10200 and 8280 and 9240,-0.232 (inactive) and -0.856 (inactive),-0.207 and -0.151,10 nM (inactive),72 AU (inactive),0.98 (inactive)
CO[C@]12C[C@@H](COC(=O)c3cncc(Br)c3)CN(C)[C@@H]1Cc1cn(C)c3cccc2c13,0.861 (inactive) and 0.885 (inactive) and 0.895 (inactive),1.4 and 2.61 and 0.782,8590 and 11400 and 9340,9980 and 12900 and 10400,0.949 (inactive) and 0.883 (inactive),0.302 and 0.698,10 nM (inactive),56 AU (inactive),1.27 (inactive)
CCCCCCCCNC(C)C(O)c1ccc(SC(C)C)cc1 (centres undefined),0.989 (inactive) and 0.828 (inactive),0.711 and 5.68,4220 and 5020,4270 and 6060,-2.11,11.2,10 nM (inactive),60 AU (inactive),
CCCCCCCCCCCCCCCCOP(=O)([O-])OCC[N+](C)(C)C,1 (inactive) and 0.955 (inactive),0.961 and 1.28,5900 and 10200,5890 and 10700,-0.744 (inactive),-0.431,10 nM (inactive),132 AU (inactive),-0.3 (inactive)
C/C=C/c1ccc(OC)cc1,0.85 (inactive) and 0.895 (inactive),3 and 1.61,10200 and 9980,11900 and 11200,-0.525 (inactive),-1.37,10 nM (inactive),76 AU (inactive),0.095 (inactive)
CN(C/C=C/C#CC(C)(C)C)Cc1cccc2ccccc12,0.935 (inactive) and 0.938 (inactive),4.07 and 1.16,11600 and 9190,12400 and 9800,0.287 (inactive) and -0.488 (inactive),-0.0957 and -0.937,10 nM (inactive),52 AU (inactive),-1.48 (inactive)

Structure (SMILES),"fold change [1, 6]","fold change [1, 7]","cell count [1, 8]","cell count [1, 9]","z-score [2, 10]","z-score [2, 11]",remaining NAD [3],luciferase signal [4],z-score [5]
C=C1c2cccc(O)c2C(O)=C2C(=O)[C@]3(O)C(O)=C(C(N)=O)C(=O)[C@@H](N(C)C)[C@@H]3[C@@H](O)[C@H]12,0.869 (inactive) and 0.999 (inactive),1.25 and 1.82,7110 and 11900,8180 and 11900,0.00753 (inactive),-2.31,10 nM (inactive),40 AU (inactive),
Nc1nccs1,0.923 (inactive),0.616,7980,8650,-0.119 (inactive),-0.205,10 nM (inactive),40 AU (inactive),
CN1CCC(OC(c2ccccc2)c2ccccc2)CC1,0.843 (inactive) and 0.871 (inactive),1.44 and 0.876,8640 and 11300,10200 and 13000,0.35 (inactive),0.809,10 nM (inactive),32 AU (inactive),
Oc1c(Cl)cc(Cl)c(Cl)c1Cc1c(O)c(Cl)cc(Cl)c1Cl,1.05 (inactive) and 0.85 (inactive),2.17 and 2.72,2100 and 2440,2010 and 2860,-0.483 (inactive),0.0864,10 nM (inactive),28 AU (inactive),-1.5 (inactive)
CN1[C@@H]2CC[C@H]1CC(OC(=O)C(O)c1ccccc1)C2 (some centres undefined),0.916 (inactive),1.3,8240,9000,0.652 (inactive),0.375,10 nM (inactive),40 AU (inactive),
CC1(C)O[C@@H]2C[C@H]3[C@@H]4C[C@H](F)C5=CC(=O)CC[C@]5(C)[C@H]4[C@@H](O)C[C@]3(C)[C@]2(C(=O)CO)O1,0.775 (inactive),0.796,4730,6100,-0.21 (inactive),0.615,10 nM (inactive),228 AU (inactive),
COc1cc(C(=O)NCc2ccc(OCCN(C)C)cc2)cc(OC)c1OC,0.938 (inactive) and 0.925 (inactive) and 0.912 (inactive),0.8 and 0.443 and 2.44,8110 and 8000 and 11800,8650 and 12900,3.55 (active) and 0.307 (inactive),-0.723 and -0.201,10 nM (inactive),48 AU (inactive),0.17 (inactive)
O=c1cc[nH]c(=S)[nH]1,0.917 (inactive),0.54,7500,8180,-0.297 (inactive),-0.0433,10 nM (inactive),100 AU (inactive),
COc1cc2c(cc1OC)C(=O)C(CC1CCN(Cc3ccccc3)CC1)C2 (centres undefined),0.863 (inactive) and 0.884 (inactive),1.25 and 2.01,8000 and 11200,9270 and 12700,1.84 (inactive),0.641,10 nM (inactive),32 AU (inactive),-0.225 (inactive)
Cc1ccnc(NS(=O)(=O)c2ccc(N)cc2)n1,0.871 (inactive) and 0.913 (inactive),1.08 and 0.734 and 2.66,8890 and 7940 and 11400,10200 and 8690 and 12500,-0.105 (inactive) and 0.577 (inactive),-0.152 and -0.312,10 nM (inactive),68 AU (inactive),
Cc1c(C(N)=O)cc([N+](=O)[O-])cc1[N+](=O)[O-],1.04 (inactive),1.27,8930,8590,-0.219 (inactive),-0.175,10 nM (inactive),68 AU (inactive),
CCN(CC)Cc1cc(Nc2ccnc3cc(Cl)ccc23)ccc1O,0.891 (inactive),1.28,7140,8010,0.684 (inactive),0.737,10 nM (inactive),60 AU (inactive),
COc1ccc(C(=O)c2ccccc2)c(O)c1,0.864 (inactive) and 0.859 (inactive),1.19 and 0.952,7820 and 11100,9050 and 12900,-0.0705 (inactive),-1.09,10 nM (inactive),36 AU (inactive),
Cc1[nH]c(C)c(Cl)c(=O)c1Cl,0.869 (inactive) and 0.865 (inactive),4.77 and 1.49,11500 and 9370,13300 and 10800,-1.24 (inactive),-1.35,10 nM (inactive),48 AU (inactive),0.41 (inactive)
CCn1cc(C(=O)O)c(=O)c2cnc(N3CCCC3)nc21,0.925 (inactive),1.02,8260,8920,-0.0207 (inactive),-0.983,10 nM (inactive),80 AU (inactive),
O=C(OCC(O)CO)c1ccccc1Nc1ccnc2cc(Cl)ccc12 (centres undefined),0.91 (inactive),1.28,8940,9820,1.77 (inactive),0.884,10 nM (inactive),176 AU (active),
CN1C(C)(C)CCCC1(C)C,0.888 (inactive),1,9180,10300,-0.15 (inactive),1.08,,68 AU (inactive),
